PubChem BioAssay AID1159580 (chemical genetic matrix, 2015)
Several values for one entry are separate records, joined by “and”; a condition that tells them apart may be missing. Equal entries are not always repeated. In all, about 5,500 compounds went through this assay and about 2,000 (36%) were called active. Not shown: some 18% with an inconclusive outcome. Cut-off read from the data, not from the text of the source: active = normalized growth mostly below about 0.91 (no sharp cut-off); inconclusive = no clear call, values can overlap the other calls; inactive = mostly above about 0.92. The list shows a part of the results.

Experiment: chemical genetic growth profiling, strain panel (AID 1159580);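 note: tested at 20 µM; growth read once vehicle control cultures reached saturation at 30 °C; 1 = growth at the plate median or of vehicle wells; lower values mean less growth of the strain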
Details: S. cerevisiae deletion strains, growth OD

Measured: normalized growth

N[C@@H]1[C@@H](O)[C@H](O)[C@@H](CO)O[C@H]1O
inactive: locus YAL021C, strain ccr4, active compounds read low 1.03 | locus YAL026C, strain drs2, active compounds read low 1.01 | locus YAL030W, strain snc1, active compounds read low 1.02 | locus YBL061C, strain skt5, active compounds read low 1.03 | locus YBR009C, strain hhf1, active compounds read low 1.02 | locus YBR021W, strain FUR4, active compounds read low 1.01 | locus YBR023C, strain chs3, active compounds read low 1.02 | locus YBR171W, strain sec66, active compounds read low 1.04 | locus YBR229C, strain ROT2, active compounds read low 1.01 | locus YBR231C, strain swc5, active compounds read low 1.02 | locus YBR279W, strain paf1, active compounds read low 1.03 | locus YCL011C, strain gbp2, active compounds read low 1.02 | locus YCL016C, strain dcc1, active compounds read low 1.02 | locus YCL029C, strain bik1, active compounds read low 0.998 | locus YCL061C, strain MRC1, active compounds read low 1.03 | locus YCL069W, strain vba3, active compounds read low 1.02 | locus YCR088W, strain abp1, active compounds read low 1.02 | locus YDL005C, strain med2, active compounds read low 1.02 | locus YDL035C, strain GPR1, active compounds read low 1 | locus YDL040C, strain nat1, active compounds read low 1.01 | locus YDL074C, strain BRE1, active compounds read low 1 | locus YDL101C, strain DUN1, active compounds read low 1.01 | locus YDL185W, strain tfp1, active compounds read low 1.01 | locus YDL192W, strain arf1, active compounds read low 1.02 | locus YDR001C, strain nth1, active compounds read low 1.02 | locus YDR069C, strain doa4, active compounds read low 1.02 | locus YDR101C, strain arx1, active compounds read low 0.975 | locus YDR137W, strain rgp1, active compounds read low 1.03 | locus YDR150W, strain NUM1, active compounds read low 1 | locus YDR159W, strain sac3, active compounds read low 1.03 | locus YDR162C, strain NBP2, active compounds read low 1 | locus YDR195W, strain ref2 1.04 | locus YDR297W, strain sur2, active compounds read low 1.01 | locus YDR318W, strain mcm21, active compounds read low 1 | locus YDR334W, strain swr1, active compounds read low 1.02 | locus YDR335W, strain msn5, active compounds read low 1.03 | locus YDR388W, active compounds read low 1 | locus YDR392W, strain spt3, active compounds read low 1 | locus YDR502C, strain sam2, active compounds read low 1.01 | locus YEL003W, strain gim4, active compounds read low 1.02 | locus YEL037C, strain rad23, active compounds read low 1.02 | locus YEL061C, strain CIN8 (second series), active compounds read low 1.02 | locus YEL061C, strain CIN8, active compounds read low 1.02 | locus YER015W, strain faa2, active compounds read low 1.03 | locus YER016W, strain bim1, active compounds read low 1.01 | locus YER110C, active compounds read low 1 | locus YER111C, strain swi4, active compounds read low 1.03 | locus YER155C, strain BEM2 (second series), active compounds read low 1.05 | locus YER155C, strain BEM2, active compounds read low 1 | locus YER167W, strain BCK2, active compounds read low 1.01 | locus YFR010W, strain ubp6, active compounds read low 1.01 | locus YGL078C, strain dbp3, active compounds read low 1.01 | locus YGL086W, strain mad1, active compounds read low 0.999 | locus YGL167C, strain pmr1, active compounds read low 1.03 | locus YGL173C, strain kem1, active compounds read low 1.03 | locus YGL227W, strain vid30, active compounds read low 1.02 | locus YGL240W, strain doc1, active compounds read low 1.04 | locus YGL248W, strain PDE1, active compounds read low 1.01 | locus YGL253W, strain hxk2, active compounds read low 1.02 | locus YGR078C, strain PAC10, active compounds read low 1 | locus YGR135W, strain pre9, active compounds read low 1.05 | locus YGR229C, strain SMI1, active compounds read low 1 | locus YGR252W, strain gcn5, active compounds read low 1.01 | locus YHR013C, strain ard1, active compounds read low 1.06 | locus YHR027C, strain rpn1, active compounds read low 1.06 | locus YHR030C, strain SLT2, active compounds read low 1 and 0.98 | locus YHR079C, strain IRE1 (second series), active compounds read low 1.01 | locus YHR079C, strain IRE1, active compounds read low 0.968 | locus YHR094C, strain hxt1, active compounds read low 0.998 | locus YHR129C, strain ARP1, active compounds read low 0.994 | locus YHR142W, strain chs7, active compounds read low 1.01 | locus YHR200W, strain rpn10, active compounds read low 1.01 | locus YIL066C, strain RNR3, active compounds read low 1 | locus YIL073C, strain SPO22, active compounds read low 1.04 | locus YIL125W, strain kgd1, active compounds read low 1.01 | locus YIR030C, strain dcg1, active compounds read low 1.01 | locus YJL092W, strain hpr5, active compounds read low 1.03 | locus YJL095W, strain BCK1 (second series), active compounds read low 1.01 | locus YJL095W, strain BCK1, active compounds read low 1.01 and 0.986 | locus YJL115W, strain asf1, active compounds read low 1.03 | locus YJL129C, strain trk1, active compounds read low 1.04 | locus YJL134W, strain LCB3, active compounds read low 1.01 | locus YJL154C, strain vps35, active compounds read low 1.02 | locus YJL164C, strain tpk1, active compounds read low 1.04 | locus YJL166W, strain qcr8, active compounds read low 1.03 | locus YJL168C, strain set2, active compounds read low 1 | locus YJL187C, strain SWE1 (second series), active compounds read low 1 | locus YJL187C, strain SWE1, active compounds read low 1.01 | locus YJR043C, strain POL32, active compounds read low 0.992 | locus YJR066W, strain TOR1, active compounds read low 0.937 | locus YJR075W, strain HOC1, active compounds read low 1 | locus YKL009W, strain mrt4, active compounds read low 1.01 | locus YKL068W, active compounds read low 1 | locus YKL085W, strain MDH1 (second series), active compounds read low 1.01 | locus YKL085W, strain MDH1, active compounds read low 1.01 | locus YKL160W, strain elf1, active compounds read low 1.04 | locus YKR001C, strain vps1, active compounds read low 0.993 | locus YKR026C, strain gcn3, active compounds read low 1.02 | locus YKR091W, strain srl3, active compounds read low 1.02 | locus YLL001W, strain dnm1, active compounds read low 1.03 | locus YLL026W, active compounds read low 1.01 | locus YLL041C, strain sdh2, active compounds read low 1.01 | locus YLR027C, strain aat2, active compounds read low 1.01 | locus YLR039C, strain RIC1, active compounds read low 1.05 | locus YLR058C, strain SHM2, active compounds read low 1.01 | locus YLR102C, strain apc9, active compounds read low 1 | locus YLR113W, strain HOG1, active compounds read low 0.985 | locus YLR221C, strain rsa3, active compounds read low 1.03 | locus YLR258W, strain gsy2, active compounds read low 1.02 | locus YLR262C, strain YPT6 (second series), active compounds read low 1.06 | locus YLR262C, strain YPT6, active compounds read low 1.02 | locus YLR268W, strain sec22, active compounds read low 1.01 | locus YLR320W, strain mms22, active compounds read low 1.05 | locus YLR330W, strain CHS5, active compounds read low 1 | locus YLR342W, strain FKS1 (second series), active compounds read low 1.01 | locus YLR342W, strain FKS1, active compounds read low 1.02 | locus YLR357W, strain rsc2, active compounds read low 1.05 | locus YLR370C, strain arc18, active compounds read low 1.02 | locus YLR371W, strain rom2, active compounds read low 0.991 | locus YLR384C, strain iki3, active compounds read low 1.03 | locus YLR418C, strain cdc73, active compounds read low 1.01 | locus YML016C, strain PPZ1, active compounds read low 1 | locus YML032C, strain rad52, active compounds read low 0.994 | locus YML120C, strain ndi1, active compounds read low 1.03 | locus YML124C, strain tub3, active compounds read low 1.01 | locus YMR058W, strain fet3, active compounds read low 1.02 | locus YMR078C, strain ctf18, active compounds read low 1.01 | locus YMR125W, strain sto1, active compounds read low 1.04 | locus YMR129W, active compounds read low 1.01 | locus YMR205C, strain PFK2, active compounds read low 1.04 | locus YMR223W, strain ubp8, active compounds read low 1.02 | locus YMR231W, strain pep5, active compounds read low 1.02 | locus YMR307W, strain GAS1, active compounds read low 1.01 | locus YNL067W, strain RPL9B, active compounds read low 1.01 | locus YNL071W, strain lat1, active compounds read low 1.03 | locus YNL183C, strain NPR1, active compounds read low 0.962 | locus YNL209W, strain ssb2, active compounds read low 1.01 | locus YNL233W, strain BNI4, active compounds read low 1.01 | locus YNL248C, strain rpa49, active compounds read low 1.03 | locus YNL250W, strain rad50, active compounds read low 1.05 | locus YNL271C, strain bni1, active compounds read low 1.02 | locus YNL298W, strain CLA4, active compounds read low 1.01 | locus YNL307C, strain MCK1, active compounds read low 1.01 | locus YNL322C, strain KRE1 (second series), active compounds read low 1.04 | locus YNL322C, strain KRE1, active compounds read low 1 | locus YNR049C, strain mso1, active compounds read low 1.02 | locus YNR052C, strain pop2, active compounds read low 1.01 | locus YOL006C, strain TOP1, active compounds read low 1.05 | locus YOL012C, strain htz1 0.886 | locus YOL147C, strain pex11, active compounds read low 1.01 | locus YOR001W, strain rrp6, active compounds read low 1.04 | locus YOR061W, strain CKA2, active compounds read low 1 | locus YOR069W, strain VPS5, active compounds read low 1.01 | locus YOR070C, strain gyp1, active compounds read low 1.03 | locus YOR080W, strain dia2, active compounds read low 1.04 | locus YOR083W, strain WHI5, active compounds read low 1.04 | locus YOR106W, strain vam3, active compounds read low 1.06 | locus YOR136W, strain idh2, active compounds read low 1.01 | locus YOR144C, strain elg1, active compounds read low 1 | locus YOR184W, strain ser1, active compounds read low 1.01 | locus YOR231W, strain MKK1, active compounds read low 1 | locus YOR265W, strain rbl2, active compounds read low 1.06 | locus YOR270C, strain vph1, active compounds read low 1.08 | locus YOR290C, strain snf2, active compounds read low 0.979 | locus YOR316C, strain cot1, active compounds read low 1.01 | locus YPL051W, strain arl3, active compounds read low 1.03 | locus YPL078C, strain atp4, active compounds read low 1.03 | locus YPL106C, strain sse1, active compounds read low 1.03 | locus YPL240C, strain hsp82, active compounds read low 1.02 | locus YPL256C, strain CLN2, active compounds read low 0.985 | locus YPR119W, strain clb2, active compounds read low 1.01 | locus YPR141C, strain kar3, active compounds read low 1.01 | locus YPR163C, strain tif3, active compounds read low 1.01 | locus YPR167C, strain met16, active compounds read low 1.01 | strain wtn01, active compounds read low 1.02
